Neddylation inh = blocks human cullin neddylation. TR-FRET cullin neddylation, biochemical. AID 651699. actives 0.58% (n = 360,000). inhibition, % at 25 µM; in the data active = inhibition above about 36%
ATG4B inh = blocks human ATG4B protease cleavage of LC3 substrate; AID 504462; actives 0.51% (n = 340,000); ATG4B cleavage of LC3-PLA2, NBD-HPC fluorescence, 1 h; inhibition, % at 8.33 µM; in the data active = inhibition above about 40%
Rin1 Abl inh = inhibitors of human Rin1-Abl protein interaction. TR-FRET Rin1/Abl binding, biochemical. P00519+Q13671. AID 588664. inhibition, % at 7.35 µM. actives 0.4% (n = 360,000); in the data active = inhibition above about 5%, passing the limit was not always enough
SUMO1 PPI mod = SUMO1-SIM interaction modulation; AID 602429; actives 0.33% (n = 360,000); inhibition, % at 20 µM; SUMO1 binding to a labelled peptide, TR-FRET, 1 h; P63165; in the data active = inhibition above about 37%
Target sequence (P63165 whole entry, looked up): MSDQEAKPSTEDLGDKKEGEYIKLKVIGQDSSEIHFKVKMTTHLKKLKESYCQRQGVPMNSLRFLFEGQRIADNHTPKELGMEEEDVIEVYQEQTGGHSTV
Rin1 Abl conf = confirmation of inhibitors of human Rin1-Abl interaction; shares compounds with Rin1 Abl inh; TR-FRET Rin1-Abl binding, purified proteins; inhibition, % at 7.35 µM; actives 49% (n = 1,300); AID 602124
GFP quench-1 = quenches GFP fluorescence, counter-screen for Rin1-Abl inhibitors; inhibitors/quenchers counterscreen; actives 8.5% (n = 1,300); inhibition, % at 6.75 µM; shares compounds with Rin1 Abl inh;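 also: ABL1-eGFP fusion protein alone without its partner RIN1-SBP; 0% = protein with vehicle and 100% = wells lacking protein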
GFP quench dose = GFP fluorescence interference dose response; shares compounds with Rin1 Abl inh; GFP fluorescence interference/quenching counterscreen; IC50, µM; 230 tested, under 10 active; call rule not given here;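 also: ABL1-eGFP fusion protein alone without its RIN1 binding partner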
GFP quench-2 = GFP quenching artifact for Rin1-Abl inhibitor hits | GFP fluorescence quenching counterscreen, biochemical | AID 602397 | 25 tested, under 10 active | IC50, µM | shares compounds with Rin1 Abl inh; call rule not given here
The depositor's hits bear a star; nt = no result shown. Rows were chosen to be rich in hits. Some 1.7% of all compounds tested hit in one or more screens of this group. Rule as the data show it, unless noted: active = inhibition above about 6.5%; inactive = the rest.

SMILES | Neddylation inh | ATG4B inh | Rin1 Abl inh | SUMO1 PPI mod | Rin1 Abl conf | GFP quench-1 | others
COc1ccc(C(=O)Nc2ccncc2)cc1S(=O)(=O)N1CCOCC1 | -16 | -3 | 6 | 3 | nt | nt
Cc1c(-c2ccc(Cl)cc2)oc(=O)c2c(N)n(-c3ccccc3)nc12 | -83 | -11 | -3 | -2 | nt | nt
CCOC(=O)CCCCCC(=O)Nc1ccc2c(c1)C(=O)N([C@H](C)CO)C[C@H](C)[C@@H](CN(C)C(=O)Nc1ccccc1)OCCCC[C@@H](C)O2 | -4 | nt | 16* | -2 | 22* | -1 | GFP quench dose=>68
CC(C)(C)S(=O)(=O)N1C[C@H]2CC/C=C\C/C(c3ccccc3)=C\2[C@@H]1CCO | -9 | 0 | -1 | 2 | nt | nt
NC(=O)c1sc2nc3c(c(-c4ccco4)c2c1N)CCC3 | -23 | 13 | -5 | 13 | nt | nt
Nc1nccnc1C(=O)OCC(=O)NNC(=O)c1ccccc1 | nt | -6 | 8.2* | -1 | 0 | 2
CC(C)n1cc(CN2CCC(C(=O)Nc3cccc(-c4cccc(Cl)c4)c3)CC2)cn1 | -8 | -13 | 11* | -9 | 25* | -1 | GFP quench dose=>68
Cc1ccc(S(=O)(=O)Nc2cccc3c2O[C@H](CN(C)Cc2ccc(-c4ccccc4)cc2)[C@@H](C)CN([C@H](C)CO)C3=O)cc1 | 2 | -7 | 10* | 1 | 9.7* | 0
COc1ccccc1C(=O)NC(C)c1ccccc1 (centres undefined) | -7 | 3 | 3 | 0 | nt | nt
CN(C)CCNC(=O)c1cccc(S(=O)(=O)Nc2ccc(F)cc2)c1 | 5 | 6 | 9.2* | -3 | -2 | -1
N#Cc1ccccc1Sc1ccccc1C(=O)NCC(c1ccco1)N1CCCC1 (centres undefined) | 7 | 18 | 49* | -2 | 62* | 1 | GFP quench dose=>68;GFP quench-2=>68
CC(C)N(C)c1ncnc2c1ncn2[C@H]1CN(Cc2ccc(Cl)cc2)C[C@@H](CO)O1 | 3 | nt | 6.2* | 3 | 6.3* | -1
COC(=O)c1ccccc1COn1c(=O)c[n+]([O-])c2ccccc21 | 31 | 6 | -7 | -27 | nt | nt
Cc1cccc(C)c1Cn1c(C)c(C(=O)NCc2ccc([N+](=O)[O-])cc2)sc1=O | -11 | nt | -2 | -8 | nt | nt
CCN(CC)c1cc(-c2ccccc2)ncn1 | 4 | -1 | 7.6* | 1 | 1 | -1
CC(=O)Nc1cccc(-c2ccnc3c2CC(C)(C(=O)Nc2ccc(C(C)C)cc2)O3)c1 (centres undefined) | 13 | nt | 1 | 4 | nt | nt
Cc1ccc(C(=O)CCC(=O)OCC(=O)Nc2ccc3[nH]c(=O)[nH]c3c2)cc1 | -3 | 6 | 4 | 25 | nt | nt
O=C(O)CN(c1ccccn1)S(=O)(=O)c1ccc(Cl)cc1 | 33 | 0 | -2 | -4 | nt | nt
CN1C(=O)C(Cl)(Cl)C(=O)c2ccccc21 | nt | -4 | 18* | -5 | 11* | 2
COc1cccc(-c2cc(C(=O)NC3CCCC3)c3ccccc3n2)c1 | 11 | -8 | 1 | -8 | nt | nt
O/N=C/c1ccc2ccccc2n1 | -8 | -1 | 3 | 4 | nt | nt
CCCCn1c(NS(=O)(=O)c2ccc(C)cc2)c(S(=O)(=O)c2ccccc2)c2nc3ccccc3nc21 | -5 | 22 | 9.6* | 50* | -3 | -1
COc1cccc(NC(=O)c2nnn(CC(=O)Nc3cc(C)cc(C)c3)c2N)c1 | -14 | 0 | 0 | -4 | nt | nt
